Rows were chosen to be rich in hits. Some 2.4% of all compounds tested hit in one or more screens of this group.
M1 antag: antagonists of human M1 muscarinic receptor | inhibition, % at 3 µM | CHO-K1 hM1, Fluo-8 calcium fluorescence, ACh EC80 antagonist | P11229 | 1.3% of 360,000 active;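 active = percent inhibition above its own plate's cutoff, namely the mean of that plate's compound wells plus 3 SD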;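 also: peak over basal fluorescence ratio during 140 s after agonist addition; 0% = ACh EC80 plus DMSO and 100% = DMSO alone without agonist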
Target sequence (P11229 whole entry, looked up): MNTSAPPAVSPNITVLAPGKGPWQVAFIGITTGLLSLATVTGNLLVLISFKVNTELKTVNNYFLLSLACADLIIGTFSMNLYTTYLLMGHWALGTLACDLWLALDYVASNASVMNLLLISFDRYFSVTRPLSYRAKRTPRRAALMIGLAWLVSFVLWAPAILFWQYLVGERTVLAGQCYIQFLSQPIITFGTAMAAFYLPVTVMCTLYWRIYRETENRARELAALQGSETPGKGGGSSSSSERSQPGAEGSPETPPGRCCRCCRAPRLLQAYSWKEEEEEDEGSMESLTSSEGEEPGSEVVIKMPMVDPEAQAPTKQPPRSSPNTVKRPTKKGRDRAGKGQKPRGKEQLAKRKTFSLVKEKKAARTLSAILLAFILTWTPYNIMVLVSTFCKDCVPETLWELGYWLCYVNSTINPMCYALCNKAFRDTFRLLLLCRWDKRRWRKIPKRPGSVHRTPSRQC
M1 PAM parental: nonselective activator or artifact in parental CHO-K1 calcium assay; activation, % at 3 µM; ATP EC20, Fluo-8 calcium fluorescence; 0% at ATP EC20, 100% at ATP max; 0.02% of 360,000 active;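 active = activation above the run cutoff, the mean activation of all test compounds plus 3 SD, cut at about 40% in these data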;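 also: peak over basal fluorescence ratio in a 140 s read after ATP addition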
CHO-K1 Ca antag: M1 antagonist counterscreen hit in parental CHO-K1 cells. ATP-induced calcium, Fluo-8 fluorescence. inhibition, % at 3 µM. 0.6% of 360,000 active. AID 602250;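 active = inhibition above a per-plate cutoff, the plate's mean sample inhibition plus 3 SD, cut at about 24% in these data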;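 also: 0% = DMSO plus EC80 ATP and 100% = DMSO alone without ATP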
CHRM1 agonist: agonists of human M1 muscarinic receptor. P11229. CHO-K1 hM1, Fluo-8 calcium fluorescence, agonist mode; 0% DMSO, 100% acetylcholine EC100. activation, % at 3 µM. 0.33% of 360,000 active. AID 588814;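 active = activation above the run's mean compound activation plus 3 SD, cut at about 16% in these data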;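 also: peak over basal fluorescence ratio within a 140 s kinetic read after compound addition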
CHO-K1 Ca ag: M1 agonist counterscreen hit in parental CHO-K1 cells. 0.48% of 360,000 active. activation, % at 3 µM. Fluo-8 calcium fluorescence; scaled to maximal ATP response, vehicle zero; in the data active = activation above about 15%;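 also: untransfected CHO-K1 host cells lacking M1 receptor as counterscreen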
M1 PAM: human CHRM1 positive allosteric modulation | CHO-K1 hM1, Fluo-8 calcium fluorescence, ACh EC20; 0% = ACh EC20, 100% = maximal ACh | activation, % at 3 µM | 0.088% of 360,000 active; in the data active = activation above about 19%, passing the limit was not always enough
* = called active by the depositor.

SMILES | M1 antag | M1 PAM parental | CHO-K1 Ca antag | CHRM1 agonist | CHO-K1 Ca ag | M1 PAM
COc1cccc(NC(=O)CN(C)C(=O)c2cc(-c3ccccc3)nn2-c2ccccc2)c1 | -28 | 16 | -14 | -1 | 0 | 24*
CN(Cc1ccccc1O)CC1CCCN(CCc2ccc(Cl)cc2)C1 (stereo not drawn) | 80* | -7 | 8 | -9 | 0 | -29
COc1cccc2cc(C(=O)NCc3ccccc3Cl)c(=O)oc12 | -8 | 11 | 6 | -1 | 15* | 9
Cc1nn(C)cc1CNC(=O)c1cc2n(n1)C(C(F)(F)F)CC(c1cccs1)N2 (stereo not drawn) | 23* | -14 | -5 | -3 | 3 | -17
C[C@@]12CCC3[C@@](CCC4[C@@]3(C)CCC[C@@]4(C)C(=O)N3CCOCC3)(CC1=O)C2 (stereo partly drawn) | 5 | 6 | 0 | -7 | 4 | 0
Fc1ccc2[nH]c3c(N4CCc5ccccc5C4)ncnc3c2c1 | 41* | -16 | 28* | 2 | 14 | -15
CCOC(=O)Nc1ccc2c(c1)N(C(=O)CN(CC)CC)c1ccccc1C=C2 | 72* | 0 | -5 | -15 | 0 | -35
Cc1nnsc1C(=O)NC1CCCc2c1cnn2-c1ccc(F)cc1F (stereo not drawn) | 31* | -14 | 15 | 1 | 10 | -11
CCc1nc2ccc(C(=O)Nc3cccc(OC)c3)cn2c1N(C)CCCc1ccccc1 | -3 | 9 | 6 | -9 | 0 | -3
COc1ccc(S(=O)(=O)NCC2CCCO2)c(Cl)c1Cl (stereo not drawn) | -16 | 24 | -8 | -1 | 2 | 17
CC(OC(=O)CCCN=C1NS(=O)(=O)c2ccccc21)C(=O)Nc1ccc(F)cc1Cl (stereo not drawn) | -10 | 12 | 5 | -2 | 0 | 11
CC(C)(C)N(Cc1cc2ccccc2[nH]c1=O)C(=O)c1cccc([N+](=O)[O-])c1 | 57* | -18 | 8 | -5 | 0 | -21
O=C(CSc1nnc(CNC(=O)c2cccs2)o1)NC1CCCCC1 | 0 | -7 | 25* | -2 | 0 | -4
CCCNC(=O)N1CCN(C(c2ccccc2)c2ccccc2)CC1 | -9 | 12 | -8 | -5 | 0 | 6
O=C(Nc1ccccc1)c1cccc(NC(=O)c2ccco2)c1 | -6 | 26 | -5 | 2 | 10 | 7
COc1ccc(-n2[nH]c3c(cnc4ccccc43)c2=O)cc1 | -1 | 20 | -7 | -2 | 1 | 10
Cc1cc2nc(-c3cccnc3SCC(=O)NC(C)C)[nH]c2cc1C | 11 | 15 | -3 | -3 | 16* | 9
O=C(Nc1ccccc1)c1ccc(CN2CCc3ccccc3C2)cc1 | -6 | -13 | 24* | -13 | 7 | -11
COc1ccc(NS(=O)(=O)c2ccc(C(=O)NCC3(N4CCOCC4)CCCCC3)cc2)cc1 | -7 | 17 | -12 | 15 | 15* | 4
O=C(O)c1cccc(Oc2ccc(C(=O)O)c([N+](=O)[O-])c2)c1 | -5 | 5 | -11 | 6 | 1 | 2
CC(=O)OCCN1CCN(C(=O)CN2C(=O)NC(c3ccccc3)(c3ccccc3)C2=O)CC1 | -21 | 8 | -7 | 0 | 0 | 4
CC1CCc2c(sc(NC(=O)/C=C/c3cccs3)c2C(=O)O)C1 (stereo not drawn) | -5 | 14 | -5 | -8 | -1 | 6
O=C(NCCCN1CCCC1)c1ccc2c(c1)N(Cc1ccccc1)CCS2 | -5 | -7 | -1 | -7 | 0 | -8
CCCn1c(N)c(N(CCOC)C(=O)CSc2ccccc2)c(=O)[nH]c1=O | -8 | -1 | -10 | 0 | 1 | 7
CCN(CC)CCSc1nnc2c3ccccc3n(Cc3ccccc3)c2n1 | 51* | 13 | -8 | -6 | 1 | -22
SMILES | M1 antag | M1 PAM parental | CHO-K1 Ca antag | CHRM1 agonist | CHO-K1 Ca ag | M1 PAM
O=C(CCNS(=O)(=O)c1ccc(Br)cc1)N1CCN(c2ccccc2O)CC1 | -6 | -2 | 1 | -2 | 6 | -2
CCCCOc1ncnc2c1[nH]c1ccc(F)cc12 | 29 | -1 | 28* | -3 | 16* | -7
COc1ccc(Br)cc1/C(C)=N/NC1=NCCN1 | 79* | -4 | 9 | 68* | 6 | -14
O=C(COc1ccc(S(=O)(=O)NC2CCCCC2)cc1Cl)NCc1cccnc1 | 7 | -9 | 28* | -1 | 0 | 8
CC(C)[C@H](NC(=O)c1ccccc1)C(=O)OCC(=O)c1c(N)n(C)c(=O)n(C)c1=O | 29* | -16 | 0 | -2 | 1 | -12
Cc1ccc(C)c(N2CCN(C(=O)c3ccc(CS(=O)(=O)c4ccccc4C)o3)CC2)c1 | 18 | -8 | 25* | -1 | 3 | -4
O=C(Nc1ccc([N+](=O)[O-])cc1)Nc1ccc(OC(F)F)c(Cl)c1 | 40* | 8 | 25* | 1 | 32* | -15
CCC(=O)Nc1cc(-c2cc3ccccc3oc2=O)ccc1OC | -8 | 11 | -15 | -4 | 0 | 8
O=C(O)CCC(=O)N1CCc2cc(S(=O)(=O)NCc3ccc(Cl)cc3)ccc21 | -14 | -26 | 2 | 0 | 0 | 8
COc1ccc(F)c(CN(C)CC2CCCN(CCc3ccc(F)cc3)C2)c1 (stereo not drawn) | 33* | 11 | 2 | -8 | 1 | -25
CC(=O)[C@@]1(O)CC[C@H]2[C@@H]3CCC4=CC(=O)CC[C@]4(C)[C@H]3[C@@H](O)C[C@@]21C | -20 | -8 | 6 | 2 | 0 | 7
Fc1ccc(N2CCN(C(=S)NCc3ccco3)CC2)cc1 | -4 | 9 | -6 | -8 | 2 | -8
O=C(Nc1ccc(Cl)cc1)N1CCN(c2ccc3nnc(-c4ccc(F)cc4)n3n2)CC1 | 42* | -3 | -21 | -15 | -1 | -31
CCN(c1ccc(NC(=O)COC(=O)c2ccc(S(=O)(=O)N3CCCC3)cc2)cc1)C(C)C | 68* | 4 | -6 | -6 | 1 | -25
O=C(CSc1ccc2nnc(-c3ccccc3)n2n1)NCc1ccc2c(c1)OCO2 | -14 | 15 | -12 | 1 | 0 | 5
Cc1cc(C)c(S(=O)(=O)Cc2ccc(Cl)cc2)c(=O)[nH]1 | 5 | 18 | 5 | -3 | -1 | 2
CSc1ncnc2c1ncn2CCCNCCc1ccccn1 | -11 | 26 | -19 | -8 | 0 | 5
COc1ccc(N2CCN(C(=O)Cc3ccc(OC)c(OC)c3)CC2)cc1 | 1 | 9 | -2 | 1 | 3 | 1
CN(C)c1cccc(C(=O)OCCCC(=O)c2ccc(F)cc2)c1 | 0 | 3 | -9 | -5 | 1 | -4
CCN=C(NCC)SC1CC(=O)N(c2cccc(OC)c2)C1=O (stereo not drawn) | 32* | 9 | -6 | 0 | 8 | -14
COc1ccc(NC(=O)c2cccc(N3C(=O)C4C5C=CC(C6CC56)C4C3=O)c2)cc1 (stereo not drawn) | 20 | -19 | 8 | 5 | 15* | -15

From PubChem BioAssay
